Here are results for 21 compounds from PubChem BioAssay (NCI).

The panel holds about 79,000 compounds, 15% with a hit somewhere; the sample as a whole holds those more often. Unmarked numbers belong to inactive results. Activity calls are given as the source filed them. Cut-off read from the data, not from the text of the source: active = growth inhibition above about 70%; inactive = the rest. Where a SMILES comes first, the peptide text is derived from it.

Experiment [1] is described as follows: NCI Yeast Anticancer Drug Screen. Data for the rad50 strain (AID 155).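 Note: 0% = growth of vehicle-only cultures of the same strain.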 The settings on record: S. cerevisiae rad50 strain growth inhibition; at 50.0 µM; active compounds read high. Summed up:
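Growth of the mutant yeast was measured after compound exposure and referenced to vehicle-treated cultures.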

A short description of experiment [2]: NCI Yeast Anticancer Drug Screen. Data for the mec2-1 strain (AID 157). The settings on record: S. cerevisiae mec2-1 strain, at 50.0 µM, active compounds read high. Summed up: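 Yeast mec2-1 mutant treated with compound. Readout: growth inhibition vs vehicle controls.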
A short description of experiment [3]: NCI Yeast Anticancer Drug Screen. Data for the sgs1 mgt1 strain (AID 161).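 Note: 0% = growth of cultures given vehicle only.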 The settings on record: S. cerevisiae sgs1 mgt1 strain, at 50.0 µM, active compounds read high. Summed up:
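Genetically altered yeast, compound exposure, growth inhibition relative to vehicle.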

The nature of experiment [4]: NCI Yeast Anticancer Drug Screen. Data for the cln2 rad14 strain (AID 165).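 Note: 0% = growth equal to vehicle treated cultures.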 The note with it: S. cerevisiae cln2 rad14 strain, at 50.0 µM, active compounds read high. Summed up: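 cln2 rad14 yeast strain; compound exposure; growth inhibition read vs vehicle controls.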
The nature of experiment [5]: NCI Yeast Anticancer Drug Screen. Data for the bub3 strain (AID 167). The note with it: S. cerevisiae bub3 mutant strain, at 50.0 µM, active compounds read high. Summed up:
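Whole-cell yeast assay. The mutant strain was incubated with compounds, and growth inhibition was determined by comparison with vehicle-treated cells.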

Experiment [6] can be described thus: NCI Yeast Anticancer Drug Screen. Data for the mlh1 rad18 strain (AID 175). The note with it: S. cerevisiae mlh1 rad18 strain growth inhibition; at 50.0 µM; active compounds read high. Summed up:
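Yeast w/ defined DNA-repair lesions; compound exposure; growth vs vehicle controls → % inhibition.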

For `NCCCCN(CCCN)C(=O)c1ccccc1`, the growth inhibition in experiment [1] is 5.5%; in experiment [2] it was -2.2%; in experiment [3] it was -17.8%; in experiment [4], 1.8%; in experiment [5] it was -14.3%; in experiment [6], -68.9%.
Consider `COc1ccc(N2CCN(CC(O)COc3ccc(C(=O)Cc4ccccc4)cc3)CC2)cc1` (stereo unspecified), for which the growth inhibition was 96.4% (active) in experiment [1]; 96.8% (active) in experiment [2]; 99% (active) in experiment [3]; 86.6% (active) in experiment [4]; 91% (active) in experiment [5]; 96.7% (active) in experiment [6].
Turning to `CC(=O)NC(CO)C(=O)NC(Cc1ccc(O)cc1)C(=O)NCC(N)=O` (stereo not drawn) (Ac-Ser-Tyr-Gly-NH2; configuration not given here), the growth inhibition is -26.7% in experiment [1]; -23.5% in experiment [2]; -9.4% in experiment [3]; 18.8% in experiment [4]; 10.9% in experiment [5]; -6.8% in experiment [6].
In the case of `O=C1NC(=O)C2(CC3CCCCC3CC2c2ccccc2)N1` (stereo unspecified), the growth inhibition in experiment [1] was 17.1%; in experiment [2], 13.3%; in experiment [3], 12.8%; in experiment [4] it was 3.1%; in experiment [5], 10.3%; in experiment [6] it was 10.9%.
For the compound `C(=Nc1ccccc1)Nc1ccccc1`, the growth inhibition in experiment [1] was 2.85%; in experiment [2], 15.1%; in experiment [3], 16.4%; in experiment [4] it was 25.9%; in experiment [5], -15.4%; in experiment [6], -12.8%.
With `CC(C)(C)NNC(=O)/C(=C/c1ccc([N+](=O)[O-])cc1)NC(=O)c1ccccc1`, the growth inhibition in experiment [1] was 11.6%; in experiment [2], -17.3%; in experiment [3] it was -8.5%; in experiment [4], 5.2%; in experiment [5] it was -6.2%; in experiment [6], -15.7%.
Regarding `CN1CCC2(CC1)C(=O)N(NC(N)=O)C(=O)C2c1ccccc1` (stereo unspecified), the growth inhibition was 15% in experiment [1]; 2.15% in experiment [2]; 5.7% in experiment [3]; 1.2% in experiment [4]; 1% in experiment [5]; 13.8% in experiment [6].
With `COC(=O)C1C(C(=O)OC)C2N(c3ccccc3)C=NN2C1C(=O)c1ccccc1` (stereo unspecified), the growth inhibition in experiment [1] is -62.2%; in experiment [2], -10.2%; in experiment [3] it was -16%; in experiment [4], -3.65%; in experiment [5] it was 5.05%; in experiment [6], -4.65%.
With `COc1ccc(OC)c2c1ccc1c(C)c3ccccc3c(C)c12`, the growth inhibition is 12.2% in experiment [1]; -1.1% in experiment [2]; 14.2% in experiment [3]; 6.8% in experiment [4]; 34.1% in experiment [5]; 26.2% in experiment [6].
Regarding `Cc1cccc2c1ccc1ccccc12`, the growth inhibition is 5.55% in experiment [1]; 6% in experiment [2]; -5.45% in experiment [3]; -9% in experiment [4]; -9.65% in experiment [5]; 9.5% in experiment [6].
In the case of `NNC(=O)CSc1ncnc2nc[nH]c12`, the growth inhibition in experiment [1] is 1.3%; in experiment [2], 9.8%; in experiment [3], 0.55%; in experiment [4] it was -3%; in experiment [5] it was 9.65%; in experiment [6], -0.5%.
Turning to `CCOC(=O)/C(N=O)=C(/C)O`, the growth inhibition in experiment [1] is 13.8%; in experiment [2] it was 5.9%; in experiment [3] it was 4.8%; in experiment [4], -7.95%; in experiment [5], 11.4%; in experiment [6], 11.3%.
Take `Nc1ncnc2c1ncn2-c1ccccc1`: the growth inhibition in experiment [1] is 4.05%; in experiment [2], 2.95%; in experiment [3], -2.05%; in experiment [4] it was 9.7%; in experiment [5], 9.85%; in experiment [6], -17.4%.
For the compound `O=C(COc1ccc(Cl)cc1)Oc1c(Cl)cc(Cl)cc1Cl`, the growth inhibition in experiment [1] is 96.4% (active); in experiment [2] it was 97.8% (active); in experiment [3], 98.7% (active); in experiment [4] it was 96.8% (active); in experiment [5], 98.2% (active); in experiment [6], 98% (active).
Turning to `Cc1nc(N)sc1N=Nc1ccc(Br)cc1Br`, the growth inhibition in experiment [1] is 85.2% (active); in experiment [2], 68.8%; in experiment [3] it was 86.8% (active); in experiment [4], 63.1%; in experiment [5], 46.9%; in experiment [6] it was 76.4% (active).
Regarding `O/N=C(\c1ccccc1)C1c2ccccc2-c2ccccc21`, the growth inhibition in experiment [1] is -10.1%; in experiment [2], -17.9%; in experiment [3], -19.9%; in experiment [4] it was 21.4%; in experiment [5] it was -5.9%; in experiment [6], -17.4%.
`CC1CCCC2(CC[N+](C)(CCC[N+](C)(C)C)CC2)C1` (stereo unspecified): the growth inhibition in experiment [1] is -9.5%; in experiment [2], -7.95%; in experiment [3] it was -16.2%; in experiment [4], 15.1%; in experiment [5] it was -41%; in experiment [6], -1.7%.
In the case of `O=C(O)c1ccccc1CC(C(=O)O)C(=O)O`, the growth inhibition in experiment [1] was 14.8%; in experiment [2], 4.05%; in experiment [3] it was 3%; in experiment [4] it was 7.95%; in experiment [5], -0.6%; in experiment [6], 6.15%.
As to `CC1Oc2ccc3ccccc3c2C(C)N1C` (stereo unspecified), the growth inhibition was -0.55% in experiment [1]; 1.9% in experiment [2]; -6.45% in experiment [3]; -4.85% in experiment [4]; 1.3% in experiment [5]; 16.9% in experiment [6].
As for `COc1ccc(Nc2cc(N)nc(N)n2)c(=S)[nH]1`, the growth inhibition is 0.05% in experiment [1]; -2.85% in experiment [2]; -5.15% in experiment [3]; 1.75% in experiment [4]; 3.05% in experiment [5]; -0.95% in experiment [6].
For `CS(=O)(=O)Oc1ccccc1OS(C)(=O)=O`, the growth inhibition in experiment [1] was 7.95%; in experiment [2] it was 8.85%; in experiment [3] it was -14.3%; in experiment [4] it was -27.1%; in experiment [5], 2.6%; in experiment [6], -9.65%.
